Shown are actives, neighbours in structure and some others; about 2.1% of the full set was active somewhere.
BaF3 parental = parental Ba/F3 cell viability inhibition, counter-screen for JAK2V617F inhibitor project, murine pro-B, CellTiter-Glo luminescence; CellTiter-Glo ATP luminescence; inhibition, % at 5.6 µM; hit rate 1.1% among 220,000;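 active = inhibition above a per-campaign cutoff, the mean inhibition of all tested compounds plus 3 SD, cut at about 27% in these data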
aSyn UTR inh = MLPCN primary screen, SNCA 5' untranslated region; AID 1813, 2009; inhibition, % (tested at 7.5 µM); hit rate 0.82% among 300,000; alpha-synuclein 5'UTR reporter, inhibitor activity; in the data active = inhibition above about 60%; inconclusive = no clear call, values can overlap the other calls;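 note: H4 neuroglioblastoma cells stably carrying SNCA 5'UTR luciferase fusion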
KLF5 inh = KLF5 expression inhibitors, primary screen, DLD-1 cells, luminescence; DLD-1 KLF5 promoter-luciferase reporter; inhibition, % at 5 µM; hit rate 0.23% among 290,000;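 active = inhibition above a per-plate limit of that plate's mean compound inhibition plus 3 SD, cut at about 60% in these data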;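 note: higher means less KLF5 promoter-driven luciferase light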
APP transl inh = inhibitors of APP translation via 5'UTR reporter, primary screen, APP 5'UTR luciferase, SH-SY5Y cells | SH-SY5Y APP 5'UTR-luciferase reporter, luminescence | inhibition, % at 2 µM | hit rate 0.82% among 190,000;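 active = inhibition above a set limit, derived from the sample mean plus 3 SD, cut at about 45% in these data; inconclusive = one replicate passes the limit while the other fails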
IEC-6 tox-1 = cytotoxicity in IEC-6 intestinal epithelial cells, primary screen, cytotoxicity control for KLF5 inhibitor project, cell-based, luminescence; IEC-6 cytotoxicity, luminescence viability; inhibition, % at 5 µM; hit rate 0.78% among 290,000; AID 1825, 2009
Ba/F3 V617F tox = reduced viability of JAK2V617F-dependent Ba/F3 cells, primary screen, JAK2V617F inhibitor project, cell-based, Ba/F3 EpoR-JAK2V617F, luminescence; hit rate 1.1% among 220,000; inhibition, % at 5.6 µM; ATP luminescence;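 active = inhibition above the campaign mean plus 3 SD over all tested compounds, cut at about 24% in these data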;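 note: cytokine-independent growth of Ba/F3 cells driven by EpoR plus mutant JAK2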
KLF5 confirm = KLF5 expression inhibitors, confirmation, DLD-1 cells, luminescence. shares compounds with KLF5 inh. DLD-1 KLF5 promoter firefly luciferase reporter. inhibition, % at 4 µM. hit rate 79% among 610;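 active = inhibition above a set limit taken from the earlier primary screen, cut at about 63% in these data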
IEC-6 tox-2 = cytotoxicity in rat IEC-6 cells, cytotoxicity control for KLF5 inhibitor project, cell-based, luminescence, triplicate | inhibition, % at 4 µM | shares compounds with KLF5 inh | hit rate 56% among 610 | AID 1905, 2009 | IEC-6 rat intestinal cells, viability luminescence; in the data active = inhibition above about 23%;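 note: cells exposed to compounds for 48 hours before viability read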
IEC-6 tox confirm = cytotoxic compounds in IEC-6 epithelial cells, confirmation, cytotoxicity control, cell-based, luminescence; shares compounds with IEC-6 tox-1; hit rate 63% among 1,900; IEC-6 rat intestinal epithelial viability; inhibition, % at 5 µM
Each line names hits and unclear results; the compound was inactive in the other large screens (follow-up assays come after a bar, where shown). Cut-off read from the data, not from the text of the source, unless noted: active = inhibition above about 22%; inactive = the rest.

O=C1OCC2=C1C(c1ccc3c(c1)OCO3)Sc1ccccc1N2 (configuration not stated)	none
O=S1(=O)CCOCCN1Cc1ccc(Cl)cc1Cl	none (no result: BaF3 parental, APP transl inh, Ba/F3 V617F tox)
CCC(C)NC(=O)c1cn(CC)c2cc(N3CCN(C(=O)c4ccco4)CC3)c(F)cc2c1=O (configuration not stated)	none (no result: BaF3 parental, APP transl inh, Ba/F3 V617F tox)
CCO[C@H]1OC(C(=O)NCc2nc3ccccc3[nH]2)=C[C@@H](C2CC2)[C@@H]1CCCO	BaF3 parental 73, aSyn UTR inh 80, KLF5 inh 72, APP transl inh 86, IEC-6 tox-1 72, Ba/F3 V617F tox 74 | KLF5 confirm 78 | IEC-6 tox-2 64 | IEC-6 tox confirm 53
O=C(N/N=C/c1c(O)ccc2ccccc12)c1cccnc1	aSyn UTR inh 93, KLF5 inh 82, IEC-6 tox-1 75 (no result: BaF3 parental, APP transl inh, Ba/F3 V617F tox) | KLF5 confirm 81 | IEC-6 tox-2 inactive | IEC-6 tox confirm inactive
CC(=O)Nc1sc2c(c1-c1nc3ccccc3s1)CCN(C(C)C)C2	BaF3 parental 73, KLF5 inh 62, APP transl inh 70, IEC-6 tox-1 99, Ba/F3 V617F tox 95 (no result: aSyn UTR inh) | KLF5 confirm 62 | IEC-6 tox-2 23 | IEC-6 tox confirm 29
C[N+](C)(CC#Cc1ccccc1)CC(=O)c1ccccc1	none
CN(C)CCNC(=O)C(c1ccccc1)c1ccccc1	none (no result: APP transl inh)
C/C(=N\NC(=O)c1c(C)nc2ccccn12)c1ccc(O)cc1O	aSyn UTR inh 84, KLF5 inh 69, IEC-6 tox-1 28 (no result: BaF3 parental, APP transl inh, Ba/F3 V617F tox) | KLF5 confirm 84 | IEC-6 tox-2 39 | IEC-6 tox confirm 36
O=C(N/N=C/c1cc(O)ccc1Br)c1cccnc1	KLF5 inh 80, IEC-6 tox-1 66 (no result: BaF3 parental, APP transl inh, Ba/F3 V617F tox) | KLF5 confirm 90 | IEC-6 tox-2 inactive | IEC-6 tox confirm inactive
Cc1ccc2[nH]c(=O)c3cc(C(=O)N(C)C4CCCCC4)sc3c2c1	none (no result: BaF3 parental, APP transl inh, Ba/F3 V617F tox)
COc1ccc(/C=N/NC(=O)c2[nH]c3ccc(Br)cc3c2-c2ccccc2)cc1	BaF3 parental 93, aSyn UTR inh 80, KLF5 inh 82, APP transl inh 97, IEC-6 tox-1 73, Ba/F3 V617F tox 96 | KLF5 confirm 90 | IEC-6 tox-2 86 | IEC-6 tox confirm 83
CCOc1ccccc1NC(=O)Cn1nnc(C(=O)NCc2ccco2)c1N	BaF3 parental 86, aSyn UTR inh 85, KLF5 inh 76, APP transl inh 96, IEC-6 tox-1 87, Ba/F3 V617F tox 87 | KLF5 confirm 88 | IEC-6 tox-2 64 | IEC-6 tox confirm 58
CCC(=O)N1CCc2cc(OC)c(OC)cc2C1COc1ccc(F)cc1 (configuration not stated)	none (no result: BaF3 parental, APP transl inh, Ba/F3 V617F tox)
CCN1/C(=C/c2sc(-c3ccccc3C)c[n+]2C)Sc2ccccc21	BaF3 parental 80, aSyn UTR inh 94, KLF5 inh 63, IEC-6 tox-1 34, Ba/F3 V617F tox 100 | KLF5 confirm inactive | IEC-6 tox-2 inactive | IEC-6 tox confirm 39
CC[C@@]1(O)C(=O)OCc2c1cc1n(c2=O)Cc2cc3c(CN(C)C)c(O)ccc3nc2-1	none (no result: BaF3 parental, KLF5 inh, APP transl inh, IEC-6 tox-1, Ba/F3 V617F tox)
CCN(CC)c1ccc2c(cc1=O)[C@@H](NC)CCc1cc(OC)c(OC)c(OC)c1-2	aSyn UTR inh 107, KLF5 inh 70, IEC-6 tox-1 85 (no result: BaF3 parental, APP transl inh, Ba/F3 V617F tox) | KLF5 confirm 92 | IEC-6 tox-2 81 | IEC-6 tox confirm 76
Cc1cccc(/C=N/NC(=O)c2ccc3c(c2)OCCO3)c1O	KLF5 inh 70, IEC-6 tox-1 99 (no result: BaF3 parental, APP transl inh, Ba/F3 V617F tox) | KLF5 confirm inactive | IEC-6 tox-2 inactive | IEC-6 tox confirm inactive
COc1ccccc1C1=NOC(COc2ccc3c(C)cc(=O)oc3c2)C1 (configuration not stated)	BaF3 parental 78, KLF5 inh 71, IEC-6 tox-1 83, Ba/F3 V617F tox 75 (no result: APP transl inh) | KLF5 confirm 81 | IEC-6 tox-2 61 | IEC-6 tox confirm 57
CCOc1ccc(N2CC(C(=O)NNC(=O)c3ccc(Br)cc3)CC2=O)cc1 (configuration not stated)	none (no result: BaF3 parental, KLF5 inh, APP transl inh, IEC-6 tox-1, Ba/F3 V617F tox)
O=C(NCc1ccccc1)C1=C[C@@H](c2csc3ccccc23)C[C@@H](OCCCCO)O1	BaF3 parental 57, aSyn UTR inh 95, KLF5 inh 70, IEC-6 tox-1 30, Ba/F3 V617F tox 25 | KLF5 confirm inactive | IEC-6 tox-2 inactive | IEC-6 tox confirm inactive
Cc1ccc2[nH]c(C(=O)N/N=C/c3ccccc3O)c(C)c2c1	KLF5 inh 71, IEC-6 tox-1 98 (no result: BaF3 parental, APP transl inh, Ba/F3 V617F tox) | KLF5 confirm 69 | IEC-6 tox-2 inactive | IEC-6 tox confirm 54
COC(=O)c1ccc(C)c(NS(=O)(=O)c2ccc3c(c2)OCCO3)c1	BaF3 parental 55, aSyn UTR inh 94, KLF5 inh 82, APP transl inh 93, IEC-6 tox-1 80, Ba/F3 V617F tox 75 | KLF5 confirm 76 | IEC-6 tox-2 56 | IEC-6 tox confirm 54
CC1Cc2ccccc2N1C(=O)CSc1nnc2c(n1)[nH]c1ccc(F)cc12 (configuration not stated)	none
CC1(C)CC(=O)C(N=Nc2cc(Cl)c(Cl)c(Cl)c2)=C(O)C1	none
CC1N(C(=O)N2CCOCC2)CCN1S(=O)(=O)c1cccc(C(F)(F)F)c1 (configuration not stated)	none (no result: BaF3 parental, APP transl inh, Ba/F3 V617F tox)
Oc1c(Cl)cc(Cl)cc1C=Nc1cc(C(F)(F)F)ccc1N1CCc2ccccc2C1	none (no result: APP transl inh)
COc1cc(OC)c(-n2cc(-c3ccc(OC)c(OC)c3)[nH]c2=S)cc1Cl	none (no result: BaF3 parental, APP transl inh, Ba/F3 V617F tox)
C#CCOc1ccc(C2C3=C(COC3=O)Nc3cc4c(cc32)OCO4)cc1OC (configuration not stated)	BaF3 parental 95, aSyn UTR inh 132, KLF5 inh 79, APP transl inh 95, IEC-6 tox-1 95, Ba/F3 V617F tox 94 | KLF5 confirm 88 | IEC-6 tox-2 83 | IEC-6 tox confirm 84
O=C(NC(Nc1nc2ccc([N+](=O)[O-])cc2s1)(C(F)(F)F)C(F)(F)F)c1ccccc1Cl	BaF3 parental 81, aSyn UTR inh 86, KLF5 inh 77, APP transl inh 66, IEC-6 tox-1 76, Ba/F3 V617F tox 100 | KLF5 confirm 87 | IEC-6 tox-2 90 | IEC-6 tox confirm 97
Cc1cc(=O)oc2cc(OCCCC[n+]3ccccc3)ccc12	none (no result: APP transl inh)
